Screening results deposited in PubChem by The Scripps Research Institute Molecular Screening Center.
CHRM1 antagonist = human CHRM1 antagonism; P11229; hit rate 1.3% among 360,000; CHO-K1 hM1, Fluo-8 calcium fluorescence, ACh EC80 antagonist; AID 588852; inhibition, % at 3 µM;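 active means percent inhibition above its own plate's cutoff, namely the mean of that plate's compound wells plus 3 SD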;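 further: peak over basal fluorescence ratio during 140 s after agonist addition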
Target sequence (P11229 whole entry, looked up): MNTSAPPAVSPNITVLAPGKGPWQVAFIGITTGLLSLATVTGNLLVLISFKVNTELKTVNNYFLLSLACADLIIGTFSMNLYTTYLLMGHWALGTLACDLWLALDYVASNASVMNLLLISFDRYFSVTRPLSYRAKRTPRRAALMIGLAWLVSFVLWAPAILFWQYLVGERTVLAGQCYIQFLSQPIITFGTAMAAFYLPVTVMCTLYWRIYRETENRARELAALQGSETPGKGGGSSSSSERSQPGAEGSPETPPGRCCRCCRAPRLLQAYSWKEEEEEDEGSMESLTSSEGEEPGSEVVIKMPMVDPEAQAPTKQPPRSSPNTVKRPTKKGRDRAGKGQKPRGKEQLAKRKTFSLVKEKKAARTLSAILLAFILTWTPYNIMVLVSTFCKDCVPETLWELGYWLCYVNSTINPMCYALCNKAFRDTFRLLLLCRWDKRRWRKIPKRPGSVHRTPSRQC
CHO-K1 Ca antag = M1 antagonist counterscreen hit in parental CHO-K1 cells | AID 602250 | inhibition, % at 3 µM | hit rate 0.6% among 360,000 | ATP-induced calcium, Fluo-8 fluorescence;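 active means inhibition above a per-plate cutoff, the plate's mean sample inhibition plus 3 SD, cut at about 24% in these data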
CHRM1 agonist = human M1 muscarinic receptor agonism. CHO-K1 hM1, Fluo-8 calcium fluorescence, agonist mode; 0% DMSO, 100% acetylcholine EC100. activation, % at 3 µM. hit rate 0.33% among 360,000. AID 588814;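 active means activation above the run's mean compound activation plus 3 SD, cut at about 16% in these data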;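 further: peak over basal fluorescence ratio within a 140 s kinetic read after compound addition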
CHO-K1 Ca ag = nonselective activator or artifact in parental CHO-K1 cells. Fluo-8 calcium fluorescence; scaled to maximal ATP response, vehicle zero. activation, % at 3 µM. hit rate 0.48% among 360,000. AID 602248; in the data active means activation above about 15%;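 further: untransfected CHO-K1 host cells lacking M1 receptor as counterscreen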
CHRM1 PAM = potentiates human M1 receptor response to acetylcholine. CHO-K1 hM1, Fluo-8 calcium fluorescence, ACh EC20; 0% = ACh EC20, 100% = maximal ACh. AID 588819. hit rate 0.088% among 360,000. activation, % at 3 µM. P11229; in the data active means activation above about 19%, passing the limit was not always enough
CHO-K1 Ca PAM = nonselective activator or artifact in parental CHO-K1 calcium assay; ATP EC20, Fluo-8 calcium fluorescence; 0% at ATP EC20, 100% at ATP max; activation, % at 3 µM; hit rate 0.02% among 360,000;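 active means activation above the run cutoff, the mean activation of all test compounds plus 3 SD, cut at about 40% in these data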;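 further: peak over basal fluorescence ratio in a 140 s read after ATP addition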
Large screens that a line does not name were inactive. In the library only some 2.4% were active in any assay of this set; here they are far more common.

CCN1CCN(CCNC(=O)c2ccc(/C=C3/Sc4ccccc4N(Cc4ccccc4C)C3=O)cc2)CC1	none
COC(=O)C1CCN(C(=O)COC(=O)c2cc(-c3cccs3)nn2-c2ccccc2)CC1	none
CC(=O)Nc1ccc(S(=O)(=O)NCC(=O)OCC(=O)NCc2ccco2)cc1	CHO-K1 Ca antag 27.9
CN(C)CCOC(=O)C1(c2ccccc2)CCOCC1	CHRM1 antagonist 23.4
Cc1nnc(N2CCCC(C(=O)NCc3cccc(F)c3)C2)c2nn(-c3ccccc3)c(C)c12 (stereo not given)	none
CCN1CCCC1CNCc1cccc(OC)c1OCc1ccccc1 (stereo not given)	none
O=C(COC(=O)C1(c2ccccc2)CCCC1)N1CCNC1=O	none
COC(=O)c1cc(NC(=O)Nc2cccc(Cl)c2)ccc1Cl	CHRM1 antagonist 32, CHO-K1 Ca antag 24, CHO-K1 Ca ag 18
Cc1ccc(-c2nc(CSCC(=O)NCCN3CCN(Cc4ccccc4)CC3)c(C)o2)cc1	CHRM1 antagonist 26
COc1cc2sc3ccc(C#CC4(O)CCCCC4)cc3c(=O)c2cc1OC	none
O=C(COc1ccc2c3c(c(=O)oc2c1)CCCC3)NCCCn1ccnc1	none
COC(=O)c1sc(NC(=O)c2cc(-c3ccccc3)nc3ccccc23)c(C#N)c1C	none
CC1c2ccccc2SC(CCCN(C)C)c2ccccc21 (stereo not given)	none
CN1CCN(C(=O)/C(=C/c2ccc(F)cc2)c2ccsc2)CC1	CHRM1 antagonist 98.4
CCC1(c2ccc(OC)cc2)NC(=O)N(CC(=O)N2CCc3ccccc32)C1=O (stereo not given)	CHRM1 agonist 28.7
Cc1ccc(NS(=O)(=O)c2ccc(C(=O)N3CCC3)cc2)cc1	none
Cc1ccccc1-n1c(SCC(=O)Nc2c(C)cccc2C)nc(O)cc1=O	none
CCCn1c(=O)[nH]c2ccccc21	none
Fc1ccc(-[n+]2nc(Nc3ccccc3)sc2-c2c(Cl)cccc2Cl)cc1	CHO-K1 Ca ag 15.2
CCOc1cc(OCC)cc(C(=O)N2CCC[C@H]2C(=O)N2CCC[C@H]2C(=O)NCc2ccccn2)c1	none (no result: CHRM1 antagonist, CHRM1 agonist, CHRM1 PAM)
OC(c1ccccc1)(c1nc(-c2cc3ccccc3o2)cs1)C(F)(F)F (stereo not given)	none
Cn1cnc2c(oc3ccccc32)c1=O	none
Cc1ccc(NC(=S)Nc2ccc(Br)cc2)cc1	CHO-K1 Ca antag 34.6
O=C(Nc1ccccc1C(=O)Nc1nnc(C(F)(F)F)s1)c1ccccc1Cl	CHRM1 antagonist 34, CHO-K1 Ca antag 27, CHO-K1 Ca ag 28
C[C@H](O)[C@@H]1C(=O)N2CCc3ccc(-c4ccccc4)cc3[C@@H]2C[C@@H]1N(C)C(=O)NC1CCCCC1	CHRM1 antagonist 42
Cc1ccc(/C=C2\SC(=S)N(CCC(=O)N3CCCCC3)C2=O)cc1	none
CCN(CC)CCCNC(=O)C1c2ccccc2Oc2ccccc21	CHRM1 antagonist 48.6
O=C(c1cc(COc2ccc(F)cc2Cl)on1)N1CC[C@@H]2CCCC[C@H]2C1	none
Cc1cccc(OC(C)C(=O)OCC(=O)Nc2sccc2C(N)=O)c1 (stereo not given)	CHO-K1 Ca ag 16
Cc1[nH]nc(SCC(=O)NC(C)c2ccccc2)c1[N+](=O)[O-] (stereo not given)	CHO-K1 Ca antag 25
Cc1ccc(S(=O)(=O)N2CCOC2CNC(=O)C(=O)NCC(C)C)cc1 (stereo not given)	CHRM1 PAM 24
O=C(c1ccc2c3c(cccc13)CC2)C1CCCN(Cc2cccnc2)C1 (stereo not given)	none
COc1ccc(C/C(N)=N/OC(=O)CCc2ccccc2)cc1	none
COc1ccc(C(=O)C2CCCN(Cc3ccc4c(c3)OCCO4)C2)cc1F (stereo not given)	none
CC(C)c1nnc(NC(=O)C2c3ccccc3Oc3ccccc32)s1	CHRM1 antagonist 45
Cn1c2ccccc2c2cc(/C=N/NC(=O)c3cc(O)cc(O)c3)ccc21	none
COc1ccc(CN2C[C@@H](CO)O[C@@H](n3cnc4c(NCc5ccncc5)ncnc43)C2)cc1	none
COc1ccc(Br)c(C(=O)Nc2cccc(Cl)c2Cl)c1	CHO-K1 Ca antag 31
COc1cccc(NC(=O)CN(C)C(=O)c2ccccn2)c1	none
O=C1CCCN1c1ccc([N+](=O)[O-])cc1	CHO-K1 Ca antag 29.0
COc1cccc(CC2(CO)CCN(Cc3cnc(N4CCOCC4)s3)CC2)c1	none
CCOC(=O)C1(CCCc2ccccc2)CCN(C(=O)CCC2=NNC(=O)CC2)CC1	CHO-K1 Ca ag 25
COc1ccc(C(=O)NNC(=S)NC(=O)c2cccs2)cc1	none
CC(=O)c1c(C)[nH]c(C(=O)CSc2ccc(F)cc2)c1C	CHRM1 antagonist 32.9, CHO-K1 Ca ag 15.2
COCCNC(=S)N1CCC(C(=O)c2ccc(F)cc2)CC1	none
O=C(Nc1ccc([N+](=O)[O-])cc1)Nc1ccc(OC(F)F)c(Cl)c1	CHRM1 antagonist 40, CHO-K1 Ca antag 25, CHO-K1 Ca ag 32
COc1ccc(C(=O)N[C@H](C(=O)OCCCOC(=O)[C@@H](NC(=O)c2ccc(OC)cc2)C(C)C)C(C)C)cc1	none
COc1ccc(N(C(C)=O)S(=O)(=O)c2cccc3cccnc23)cc1	none
COc1ccc(/C=C/C(=O)Oc2cccc(/C=N/NC(=O)Cc3ccc(Br)cc3)c2)cc1	none
COc1cc(C(=O)O/N=C2\CCCc3c2ccc(OC)c3[N+](=O)[O-])cc(OC)c1OC	CHRM1 antagonist 25
CC1CCc2c(sc(NC(=O)CSc3nc(N)cc(=O)[nH]3)c2C(N)=O)C1 (stereo not given)	none
Cc1cccc(NC(=O)C2(c3ccc([N+](=O)[O-])cc3)CCCC2)c1	CHO-K1 Ca ag 19.4
CCOC(=O)Cn1c(=O)oc2cc(S(=O)(=O)NCCc3ccc(C)cc3)ccc21	none
CCCC(=O)N1CCC1(C)C(=O)NS(=O)(=O)c1ccc(C)cc1 (stereo not given)	none
Cc1ccc(S(=O)(=O)N2CCN(C(=O)COC(=O)c3ccc(O)cc3)CC2)c(C)c1	CHRM1 antagonist 30, CHO-K1 Ca antag 27
O=C(Cn1cc(COc2ccc(Br)cc2[N+](=O)[O-])nn1)c1ccc(O)cc1	CHO-K1 Ca antag 24.9
Cc1ccccc1S(=O)(=O)N1C[C@H]2CON(C)[C@H]2C[C@H]1c1cccc(Oc2ccccc2)c1	none
O=C(CC1CCCC1)Nc1cc(C(F)(F)F)ccc1-n1cncn1	none
COc1ccccc1-c1cc(NC=O)c2ncc(-c3cccc(C(F)(F)F)c3)n2c1	CHRM1 PAM 31
COc1cc(OC)cc(C(=O)N2CCN(S(=O)(=O)c3ccc4c(c3)OCCO4)CC2)c1	none
Cc1cccc(C)c1NC(=O)C1CCCN(CCCc2ccccc2)C1 (stereo not given)	CHRM1 antagonist 96.6
Cc1ccc(S(=O)(=O)N2CCC3(CC2)OCCO3)s1	none
CC1Sc2ccc(S(=O)(=O)N3CCC(C(=O)NCCc4ccccc4)CC3)cc2NC1=O (stereo not given)	none
